Results: PubChem BioAssay (NCATS)
Results filed as inconclusive are left out. Values without a mark were called inactive. Calls of active or inactive are those of the source. The call rests on the fitted dose curve; in most records, active means well fitted curve in the direction sought with a large enough effect; inconclusive means small, poorly fitted or top-dose-only effect, or another doubt; inactive means no such curve, though single readings can be large; an effect the other way counts as inactive or inconclusive.

Columns and labels:
[1] = Quantitative High-Throughput drug screen in 47 multiple myeloma cell lines against the NCATS MIPE library collection: KMS26_JCRB cell viability assay (AID 1918975); further: nearly all actives have a fitted effect of over 45% in size; further: potency means the concentration at half of the fitted maximal effect
In short: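 Inhibition of cell viability is measured here. Each line was plated at 500 cells per well, treated with MIPE 4.0 drugs, kept 48 hours at 37C, then assayed for ATP content by CellTiter-Glo luminescence.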

[2] = Quantitative High-Throughput drug screen in 47 multiple myeloma cell lines against the NCATS MIPE library collection: MMM1_PLB cell viability assay (AID 1918976); further: potency means the concentration at half of the fitted maximal effect; nearly all actives have a fitted effect of over 35% in size
In short: (§1)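 qHTS format: cells plated (500/well), pin-dosed with MIPE 4.0 compounds, kept 48 h at 37 °C. Readout was CellTiter-Glo luminescence, median RLU.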

[3] = Quantitative High-Throughput drug screen in 47 multiple myeloma cell lines against the NCATS MIPE library collection: NCIH929_DSMZ cell viability assay (AID 1918978); further: nearly all actives have a fitted effect of over 35% in size; further: potency means the concentration at half of the fitted maximal effect
In short: as §1

[4] = Quantitative High-Throughput drug screen in 47 multiple myeloma cell lines against the NCATS MIPE library collection: OCIMY1_PLB cell viability assay (AID 1918979); further: nearly all actives have a fitted effect of over 35% in size; further: potency means the concentration at half of the fitted maximal effect
In short: as §1

[5] = Quantitative High-Throughput drug screen in 47 multiple myeloma cell lines against the NCATS MIPE library collection: MM1R_ATCC cell viability assay (AID 1918981); further: nearly all actives have a fitted effect of over 35% in size; further: potency means the concentration at half of the fitted maximal effect
In short: as §1

[6] = Quantitative High-Throughput drug screen in 47 multiple myeloma cell lines against the NCATS MIPE library collection: LP1_DSMZ cell viability assay (AID 1918982); further: nearly all actives have a fitted effect of over 35% in size; further: potency means the concentration at half of the fitted maximal effect
In short: as §1

[7] = Quantitative High-Throughput drug screen in 47 multiple myeloma cell lines against the NCATS MIPE library collection: KMS34_JCRB cell viability assay (AID 1918985); further: nearly all actives have a fitted effect of over 40% in size; further: potency means the concentration at half of the fitted maximal effect
In short: as §1

[8] = Quantitative High-Throughput drug screen in 47 multiple myeloma cell lines against the NCATS MIPE library collection: OCIMY5_PLB cell viability assay (AID 1918988); further: potency means the concentration at half of the fitted maximal effect; nearly all actives have a fitted effect of over 65% in size
In short: as §1

[9] = Quantitative High-Throughput drug screen in 47 multiple myeloma cell lines against the NCATS MIPE library collection: OPM1_PLB cell viability assay (AID 1918989); further: nearly all actives have a fitted effect of over 40% in size; further: potency means the concentration at half of the fitted maximal effect
In short: as §1

[10] = Quantitative High-Throughput drug screen in 47 multiple myeloma cell lines against the NCATS MIPE library collection: U266_ATCC cell viability assay (AID 1919864); further: nearly all actives have a fitted effect of over 35% in size; further: potency means the concentration at half of the fitted maximal effect
In short: as §1

[11] = Quantitative High-Throughput drug screen in 47 multiple myeloma cell lines against the NCATS MIPE library collection: XG6_PLB cell viability assay (AID 1919865); further: nearly all actives have a fitted effect of over 40% in size; further: potency means the concentration at half of the fitted maximal effect
In short: as §1

[12] = Quantitative High-Throughput drug screen in 47 multiple myeloma cell lines against the NCATS MIPE library collection: XG1_PLB cell viability assay (AID 1919866); further: nearly all actives have a fitted effect of over 35% in size; further: potency means the concentration at half of the fitted maximal effect
In short: as §1

[13] = Quantitative High-Throughput drug screen in 47 multiple myeloma cell lines against the NCATS MIPE library collection: MM1S_ATCC cell viability assay (AID 1918980); further: potency means the concentration at half of the fitted maximal effect; nearly all actives have a fitted effect of over 45% in size
In short: as §1

[14] = Quantitative High-Throughput drug screen in 47 multiple myeloma cell lines against the NCATS MIPE library collection: KMS28PE_JCRB cell viability assay (AID 1918983)
In short: as §1

[15] = Quantitative High-Throughput drug screen in 47 multiple myeloma cell lines against the NCATS MIPE library collection: L363_DSMZ cell viability assay (AID 1918984); further: nearly all actives have a fitted effect of over 40% in size; further: potency means the concentration at half of the fitted maximal effect
In short: as §1

[16] = Quantitative High-Throughput drug screen in 47 multiple myeloma cell lines against the NCATS MIPE library collection: SKMM1_PLB cell viability assay (AID 1919863); details: SKMM1 myeloma viability, CellTiter-Glo ATP, 48 h; viability: hits give low values
In short: as §1

[17] = Quantitative High-Throughput drug screen in 47 multiple myeloma cell lines against the NCATS MIPE library collection: MOLP8_DSMZ cell viability assay (AID 1918977); further: nearly all actives have a fitted effect of over 45% in size; further: potency means the concentration at half of the fitted maximal effect
In short: as §1

[18] = Quantitative High-Throughput drug screen in 47 multiple myeloma cell lines against the NCATS MIPE library collection: VP6_DJ cell viability assay (AID 1919867); further: nearly all actives have a fitted effect of over 40% in size; further: potency means the concentration at half of the fitted maximal effect
In short: as §1

[19] = Quantitative High-Throughput drug screen in 47 multiple myeloma cell lines against the NCATS MIPE library collection: OCIMY7_PLB cell viability assay (AID 1918987); details: OCI-MY7 myeloma viability, CellTiter-Glo ATP, 48 h; viability (% of DMSO): at 45.8 µM (top of the series); further: potency means the concentration at half of the fitted maximal effect; nearly all actives have a fitted effect of over 65% in size
In short: as §1

[20] = Quantitative High-Throughput drug screen in 47 multiple myeloma cell lines against the NCATS MIPE library collection: KMS21BM_JCRB cell viability assay (AID 1918974); details: ATP luminescence, 48 h; viability: at 45.8 µM (top of the series) unless noted
In short: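 Steps: seed 500 cells per well; pin-transfer MIPE 4.0 library; incubate 48 h at 37C, 5% CO2, humidified; add CellTiter-Glo, 5 min room temperature; read luminescence.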

## C[C@]12CC[C@@H]3c4ccc(O)cc4CC[C@H]3[C@H]1C[C@@H](O)[C@H]2O
[1]
  Potency: 0.0418 µM (active)
[2]
  Potency: 13.2 µM (active)
[3]
  Potency: inactive
[4]
  Potency: inactive
[5]
  Potency: inactive
[6]
  Potency: inactive
[7]
  Potency: inactive
[8]
  Potency: 3.32 µM (active)
[9]
  Potency: inactive
[10]
  Potency: 18.7 µM (active)
[11]
  Potency: 5.9 µM (active)
[12]
  Potency: inactive

## COc1cc2ncnc(-n3nc(-c4ccccn4)nc3N)c2cc1OC
[1]
  Potency: 14.8 µM (active)
[2]
  Potency: 4.18 µM (active)
[3]
  Potency: 4.18 µM (active)
[4]
  Potency: inactive
[13]
  Potency: 20.9 µM (active)
[5]
  Potency: 18.7 µM (active)
[6]
  Potency: inactive
[14]
  Potency: 11.8 µM (active)
[15]
  Potency: 0.662 µM (active)
[8]
  Potency: 5.26 µM (active)
[9]
  Potency: 11.8 µM (active)
[16]
  Potency: 0.662 µM (active)
[11]
  Potency: 1.05 µM (active)
[12]
  Potency: 5.9 µM (active)

## CC(C)=CC[C@@H](O)C1=CC(=O)c2c(O)ccc(O)c2C1=O
[1]
  Potency: 0.418 µM (active)
[2]
  Potency: 1.05 µM (active)
[17]
  Potency: 0.418 µM (active)
[4]
  Potency: 1.18 µM (active)
[13]
  Potency: 0.662 µM (active)
[5]
  Potency: 0.264 µM (active)
[6]
  Potency: 3.32 µM (active)
[7]
  Potency: 1.05 µM (active)
[8]
  Potency: 0.469 µM (active)
[9]
  Potency: 16.6 µM (active)
[16]
  Potency: 1.05 µM (active)
[10]
  Potency: 0.469 µM (active)
[11]
  Potency: 0.469 µM (active)
[12]
  Potency: 0.418 µM (active)
[18]
  Potency: 0.833 µM (active)

## CC1(C)CCC(CN2CCN(c3ccc(C(=O)NS(=O)(=O)c4ccc(NCC5CCOCC5)c([N+](=O)[O-])c4)c(Oc4cnc5[nH]ccc5c4)c3)CC2)=C(c2ccc(Cl)cc2)C1
[1]
  Potency: 18.7 µM (active)
[2]
  Potency: 0.166 µM (active)
[17]
  Potency: 18.7 µM (active)
[3]
  Potency: 23.5 µM (active)
[4]
  Potency: 10.5 µM (active)
[13]
  Potency: 23.5 µM (active)
[5]
  Potency: 14.8 µM (active)
[6]
  Potency: 18.7 µM (active)
[14]
  Potency: 16.6 µM (active)
[7]
  Potency: 16.6 µM (active)
[8]
  Potency: 0.0148 µM (active)
[9]
  Potency: 5.26 µM (active)
[16]
  Potency: 20.9 µM (active)
[18]
  Potency: 7.43 µM (active)

## CCc1ccc(OCc2ccccc2C(=O)Nc2ccc3nc(C)cc(N)c3c2)cc1
[1]
  Potency: 6.62 µM (active)
[2]
  Potency: 6.62 µM (active)
[17]
  Potency: 7.43 µM (active)
[3]
  Potency: 1.05 µM (active)
[4]
  Potency: 8.33 µM (active)
[13]
  Potency: 4.69 µM (active)
[5]
  Potency: 3.32 µM (active)
[6]
  Potency: 8.33 µM (active)
[14]
  Potency: 8.33 µM (active)
[15]
  Potency: 1.18 µM (active)
[7]
  Potency: 7.43 µM (active)
[19]
  Potency: 1.05 µM (active)
[8]
  Potency: 7.43 µM (active)
[9]
  Potency: 1.32 µM (active)
[16]
  Potency: 6.62 µM (active)
[10]
  Potency: 5.9 µM (active)
[11]
  Potency: 1.05 µM (active)
[12]
  Potency: 1.48 µM (active)
[18]
  Potency: 1.32 µM (active)

## CNC1CCC(N(Cc2cccc(-c3ccncc3)c2)C(=O)c2sc3c(F)ccc(F)c3c2Cl)CC1 (centres undefined)
[1]
  Potency: 16.6 µM (active)
[2]
  Potency: 26.4 µM (active)
[3]
  Potency: 4.69 µM (active)
[4]
  Potency: 23.5 µM (active)
[13]
  Potency: 14.8 µM (active)
[5]
  Potency: 18.7 µM (active)
[6]
  Potency: 23.5 µM (active)
[15]
  Potency: 11.8 µM (active)
[19]
  Potency: 0.0662 µM (active)
[8]
  Potency: 18.7 µM (active)
[9]
  Potency: 13.2 µM (active)
[16]
  Potency: 18.7 µM (active)
[10]
  Potency: 18.7 µM (active)
[11]
  Potency: 14.8 µM (active)
[12]
  Potency: 18.7 µM (active)
[18]
  Potency: 13.2 µM (active)

## O=c1cc(N2CCOCC2)oc2c(-c3cccc4c3sc3ccccc34)cccc12
[1]
  Potency: 20.9 µM (active)
[2]
  Potency: 20.9 µM (active)
[17]
  Potency: 4.18 µM (active)
[3]
  Potency: 3.72 µM (active)
[5]
  Potency: 16.6 µM (active)
[15]
  Potency: 8.33 µM (active)
[19]
  Potency: 1.18 µM (active)
[8]
  Potency: 20.9 µM (active)
[9]
  Potency: 4.18 µM (active)
[16]
  Potency: 11.8 µM (active)
[10]
  Potency: inactive
[11]
  Potency: 5.9 µM (active)
[12]
  Potency: 6.62 µM (active)
[18]
  Potency: 3.72 µM (active)

## COc1cc(N2CCC(N3CCN(C)CC3)CC2)ccc1Nc1ncnc(Nc2ccccc2S(=O)(=O)C(C)C)n1
[20]
  Potency: inactive
[16]
  Potency: 23.5 µM (active)
[11]
  Potency: 7.43 µM (active)

## C[C@]12CC[C@@H]3c4ccc(O)cc4C[C@@H](CCCCCCCCCS(=O)CCCC(F)(F)C(F)(F)F)[C@H]3[C@H]1CC[C@H]2O (some centres undefined)
[1]
  Potency: inactive
[2]
  Potency: 18.7 µM (active)
[17]
  Potency: inactive
[4]
  Potency: inactive
[13]
  Potency: 2.96 µM (active)
[6]
  Potency: 11.8 µM (active)
[15]
  Potency: inactive
[19]
  Potency: 5.9 µM (active)
[8]
  Potency: 10.5 µM (active)
[9]
  Potency: inactive
[10]
  Potency: inactive
[11]
  Potency: 6.62 µM (active)
[12]
  Potency: inactive

## Cc1c(NC(=O)c2ccc(C(C)(C)C)cc2)cccc1-c1cn(C)c(=O)c(Nc2ccc(C(=O)N3CCOCC3)cc2)n1
[1]
  Potency: 16.6 µM (active)
[2]
  Potency: 26.4 µM (active)
[17]
  Potency: inactive
[3]
  Potency: 20.9 µM (active)
[13]
  Potency: 20.9 µM (active)
[5]
  Potency: 20.9 µM (active)
[14]
  Potency: 23.5 µM (active)
[19]
  Potency: 8.33 µM (active)
[8]
  Potency: 16.6 µM (active)
[9]
  Potency: 18.7 µM (active)
[10]
  Potency: 23.5 µM (active)
[11]
  Potency: 20.9 µM (active)
[12]
  Potency: 9.35 µM (active)

## O=C(O)[C@H]1O[C@H](Oc2cc3oc(-c4ccccc4)cc(=O)c3c(O)c2O)[C@H](O)[C@@H](O)[C@H]1O
[1]
  Potency: 20.9 µM (active)
[2]
  Potency: 20.9 µM (active)
[3]
  Potency: inactive
[5]
  Potency: 23.5 µM (active)
[14]
  Potency: 16.6 µM (active)
[15]
  Potency: inactive
[8]
  Potency: 23.5 µM (active)
[9]
  Potency: 18.7 µM (active)
[16]
  Potency: 20.9 µM (active)
[11]
  Potency: inactive
[18]
  Potency: inactive
